Assay results published in PubChem BioAssay (EPA / NIEHS).
Where “and” joins values, the source holds several entries; their conditions need not be identical. Equal values may be shown once. Calls of active or inactive are those of the source. The calls were made as follows: active = hit-call score of the fitted dose curve at least 0.9, where 1 is the maximum; inactive = score below 0.9.

Read-out: CD40, CD40 (gene 958)
Assay: BSK_LPS_CD40: BioMAP Diversity Plus: LPS Assay for CD40 Biomarker Activity (AID 2283076)
Conditions: primary human HUVEC with PBMC; actives raise or lower the signal
Method: BSK_LPS is a cell-based, multiplexed-readout assay that uses umbilical vein endothelium and peripheral blood mononuclear cells, a human vascular primary cell co-culture, with measurements taken at 24 hours after chemical dosing in a 96-well plate.BSK_LPS_CD40 is an assay component measured in the BSK_LPS assay. It measures CD40 antibody related to regulation of gene expression using ELISA technology.Data from the assay component BSK_LPS_CD40 was analyzed into 1 assay endpoint. This assay endpoint, BSK_LPS_CD40, was analyzed with bidirectional fitting relative to DMSO as the negative control and baseline of activity. Using a type of binding reporter, gain or loss-of-signal activity can be used to understand changes in the signaling as they relate to the gene CD40. Furthermore, this assay endpoint can be referred to as a primary readout, because this assay has produced multiple assay endpoints where this one serves a signaling function. To generalize the intended target to other relatable targets, this assay endpoint is annotated to the cytokine intended target family, where the subfamily is inflammatory factor.
The levels of cell surface (or secreted, indicated by the prefix "s") biomarker endpoints were measured by ELISA. Overt cytotoxicity to cells in confluent adherent cultures (all systems other than the BT system) was assessed by measuring total protein levels using sulforhodamine B (SRB) staining in parallel cultures at the time of biomarker measurements, indicated as SRB endpoints. For proliferation assays for adherent cell types, individual cell types are cultured at sub-confluence and relative cell numbers quantified by SRB staining at time points optimized for each system (48 h: 3C and CASM3C systems; 72 h: BT and HDF3CGF systems; 96 h: SAg system). SRB was performed by staining cells with 0.1% SRB after fixation with 10% TCA and reading wells at 560 nm.Viability and proliferation of PBMC (T cells) was quantified by Alamar Blue reduction for the SAg and BT systems. For PBMC viability (referred to as PBMC Cytotoxicity within the assay endpoint names), cells were plated (75,000/well in a 96-well plate) and then chemical samples added for 1 h before addition of activators, SEB and TSST-1 (20 ng/mL final concentration each). Cells were incubated for 90 h. Then, Alamar Blue (20 uL/well) (Invitrogen, Cat DAL1100) was added for 6 h, and the plates were read with a fluorescence microplate reader at 546/580 nm (excitation/emission). For PBMC proliferation, cells were plated and activated as above but incubated for only 16 h prior to addition of Alamar Blue. Plates were read after 6 h.

Structure (SMILES)	AC50	outcome
CC/C=C\C/C=C\C/C=C\CCCCCCCC(=O)OC	20 µM (active)	
CCN1CN(CC)CN(CC)C1		inactive
CC(CCC(=O)O)(c1ccc(O)cc1)c1ccc(O)cc1		inactive
Oc1ccc(/C=C/c2cc(O)cc(O)c2)cc1		inactive
Oc1ccccc1Cc1ccccc1O		inactive
Clc1cc(Cl)c(Cl)c(Cl)c1Cl		inactive
CC1=CC=C(C(C)C)CC1		inactive
c1ccc2sc(SSN3CCOCC3)nc2c1		inactive
Oc1c(Cl)cc(Cl)c(Cl)c1Cl	20 µM (active)	
CCCCCCOC(=O)CCCCC(=O)OCCCCCC		inactive
CC(C)CCCCCOC(=O)CS		inactive
CCOC(=O)/C=C\C(=O)OCC		inactive
CC=C(C)C=CC=C(C)C	7.42 µM (active)	
CCCCCCCCCCCC(C)=O	31.3 µM (active)	
O=C1CCCCCCCCCCC1		inactive
CCCCCCCCC(CO)CCCCCC (stereo not given)		inactive
C1CNCCN1		inactive
CC(C)c1cccc(C(C)C)c1N		inactive
CC1(C)CC(O)CC(C)(C)N1[O]		inactive
CCCCC1C(=O)N(c2ccccc2)N(c2ccccc2)C1=O		inactive

Structure (SMILES)	AC50	outcome
COc1ccc(C(=O)c2ccccc2)c(O)c1		inactive
CC=C(C)C(C)=O		inactive
O=C(Cl)c1c(Cl)c(Cl)c(C(=O)Cl)c(Cl)c1Cl		inactive
CC/C=C\CCOC(=O)c1ccccc1O	36.2 µM (active)	
O=C(Oc1ccccc1)c1ccccc1C(=O)Oc1ccccc1		inactive
CC(C)C(=O)OCCc1ccccc1		inactive
Nc1nc(N)nc(-c2ccccc2)n1		inactive
CC(c1cc(C(C)(C)C)cc(C(C)(C)C)c1O)c1cc(C(C)(C)C)cc(C(C)(C)C)c1O		inactive
Cc1c(O)cccc1O		inactive
CC(Cl)COP(=O)(OCC(C)Cl)OCC(C)Cl (stereo not given)		inactive
COc1ccc(C(=O)/C(Br)=C\C(=O)O)cc1	10.2 µM (active) and 16 µM (active)	
Fc1ccc(Br)cc1		inactive
CCCCCCC=O		inactive
C=C(C)C(=O)OCCCCCCCCCCCC		inactive
C=CC(=O)OCC(C)OCC(C)OCC(C)OC(=O)C=C (stereo not given)	6.73 µM (active)	
Nc1cccc(N)n1		inactive
O=C1CCCCCCCCCCCN1		inactive
CCCCCCCCCCCC(=O)N(C)CC(=O)O		inactive
COC(OC)(C(=O)c1ccccc1)c1ccccc1		inactive
CC(C)[N+](C)(CCOC(=O)C1c2ccccc2Oc2ccccc21)C(C)C		inactive
